Drawing on PubChem BioAssay AID1745853 (National Center for Advancing Translational Sciences (NCATS), 2022), this text covers activity change, negative = inhibition for 25 compounds.

Each structure is given as a SMILES string. Several values for one entry are separate records, joined by “and”; a condition that tells them apart may be missing. Equal entries are not always repeated. Screen size: about 25,000 compounds; about 970 (3.9%) were called active. Roughly 8% stayed inconclusive and do not appear here. The rule behind the calls is not given here. The sample as a whole holds a higher share of actives than the screen did. Some compounds were tested as several samples or in several runs, with calls that do not always agree.

Common to all, as to test: Primary Screen for Target Class Profiling of Small Molecule Inhibitors of Methyltransferases
The target in experiment [1] is Catechol O-methyltransferase (Homo sapiens) (UniProt P21964). To be noted: purified enzyme, MTase-Glo SAH luminescence; activity change, negative = inhibition: at 40 µM, stronger effect = lower value; outcome: 40 uM. In a few lines:
(§1)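 Each enzyme was assayed with SAM and its substrate. SAH formation detected by MTase-Glo luminescence; single-point 40 uM screen[…].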

The target of experiment [2] is Glycine N-methyltransferase (Homo sapiens) (UniProt Q14749). The settings on record: purified enzyme, MTase-Glo SAH luminescence; measured here: GNMT inhibition; at 40 µM; stronger effect = lower value. In a few lines:
as §1

Experiment [3] deals with Guanidinoacetate N-methyltransferase (Homo sapiens) (UniProt Q14353). To be noted: purified enzyme, MTase-Glo SAH luminescence; measured here: GAMT inhibition; at 40 µM; stronger effect = lower value. The method, boiled down:
as §1

Experiment [4] deals with Histamine N-methyltransferase (Homo sapiens) (UniProt P50135). To be noted: purified enzyme, MTase-Glo SAH luminescence; measured here: HNMT inhibition; at 40 µM; stronger effect = lower value. The method, boiled down:
as §1

Experiment [5] deals with Nicotinamide N-methyltransferase (Homo sapiens) (UniProt P40261). To be noted: purified enzyme, MTase-Glo SAH luminescence; measured here: NNMT inhibition; at 40 µM; stronger effect = lower value. The method, boiled down: as §1
Experiment [6] has as its target Phenylethanolamine N-methyltransferase (Homo sapiens) (UniProt P11086). The settings on record: purified enzyme, MTase-Glo SAH luminescence; measured here: PNMT inhibition; at 40 µM; stronger effect = lower value. The method, boiled down:
as §1
% is set by controls: 0 for no effect and ±100 for the full control effect.

Sequence of Nicotinamide N-methyltransferase (Homo sapiens) (P40261 whole entry, looked up): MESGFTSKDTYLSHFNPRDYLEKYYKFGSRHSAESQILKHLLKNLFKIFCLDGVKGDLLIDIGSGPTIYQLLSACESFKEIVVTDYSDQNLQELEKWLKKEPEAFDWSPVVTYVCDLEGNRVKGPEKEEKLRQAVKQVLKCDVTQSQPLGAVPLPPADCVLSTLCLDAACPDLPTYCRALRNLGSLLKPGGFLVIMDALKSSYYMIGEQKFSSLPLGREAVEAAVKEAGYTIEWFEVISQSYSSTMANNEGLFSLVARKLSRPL
Sequence of Histamine N-methyltransferase (Homo sapiens) (P50135 whole entry, looked up): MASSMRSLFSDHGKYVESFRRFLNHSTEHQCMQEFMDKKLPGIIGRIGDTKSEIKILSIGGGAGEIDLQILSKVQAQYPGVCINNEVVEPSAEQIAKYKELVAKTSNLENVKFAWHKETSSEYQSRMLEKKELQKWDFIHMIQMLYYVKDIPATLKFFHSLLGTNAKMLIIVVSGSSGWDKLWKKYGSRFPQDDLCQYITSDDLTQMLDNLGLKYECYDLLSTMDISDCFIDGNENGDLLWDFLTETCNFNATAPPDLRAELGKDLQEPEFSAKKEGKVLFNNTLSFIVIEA
Sequence of Phenylethanolamine N-methyltransferase (Homo sapiens) (P11086 whole entry, looked up): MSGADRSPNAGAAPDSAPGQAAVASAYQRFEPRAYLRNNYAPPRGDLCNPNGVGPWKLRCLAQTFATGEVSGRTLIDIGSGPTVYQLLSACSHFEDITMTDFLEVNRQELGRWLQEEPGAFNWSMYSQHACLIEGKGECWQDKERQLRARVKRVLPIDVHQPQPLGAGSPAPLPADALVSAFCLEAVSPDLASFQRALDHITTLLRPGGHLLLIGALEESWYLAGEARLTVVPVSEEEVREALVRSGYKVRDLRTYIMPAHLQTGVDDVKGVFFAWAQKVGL
Sequence of Glycine N-methyltransferase (Homo sapiens) (Q14749 whole entry, looked up): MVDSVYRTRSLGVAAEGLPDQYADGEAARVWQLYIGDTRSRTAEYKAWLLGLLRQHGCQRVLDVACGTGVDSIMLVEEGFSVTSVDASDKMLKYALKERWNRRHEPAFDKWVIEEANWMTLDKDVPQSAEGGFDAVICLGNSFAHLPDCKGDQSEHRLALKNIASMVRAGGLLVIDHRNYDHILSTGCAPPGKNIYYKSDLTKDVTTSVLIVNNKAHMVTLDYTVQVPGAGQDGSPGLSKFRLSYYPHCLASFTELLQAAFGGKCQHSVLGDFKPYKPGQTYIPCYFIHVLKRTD
Sequence of Catechol O-methyltransferase (Homo sapiens) (P21964 whole entry, looked up): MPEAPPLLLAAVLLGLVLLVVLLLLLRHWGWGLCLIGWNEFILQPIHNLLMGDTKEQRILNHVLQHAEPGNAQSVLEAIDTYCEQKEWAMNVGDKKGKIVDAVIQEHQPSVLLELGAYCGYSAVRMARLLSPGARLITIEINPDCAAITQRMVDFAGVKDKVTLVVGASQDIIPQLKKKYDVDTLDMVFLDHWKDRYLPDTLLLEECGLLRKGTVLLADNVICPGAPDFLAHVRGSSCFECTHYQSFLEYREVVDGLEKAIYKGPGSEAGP

As to `Cc1ccc(C(=O)COC(=O)C(Cc2c[nH]c3ccccc23)NC(=O)c2ccc(Br)cc2)cc1` (stereo not given), the activity change, negative = inhibition is 9.4% (inactive) in experiment [1]; 10.7% in experiment [2]; 0% in experiment [3]; 6.18% in experiment [4]; -1.05% in experiment [5]; 1.41% in experiment [6].
`COc1cccc(-c2nnc3n(CCc4ccccc4)c(=O)c4ccccc4n23)c1O`: the activity change, negative = inhibition in experiment [1] is 0.892% (inactive); in experiment [2], -4.84%; in experiment [3], 0.066%; in experiment [4] it was 2.53%; in experiment [5], -3.08%; in experiment [6] it was 0.274%.
On to `CC1CCC(Nc2nc3c(-c4cccc(F)c4)nnn3c3ccccc23)CC1` (stereo not given), for which the activity change, negative = inhibition in experiment [1] is -4.07% (inactive); in experiment [2], 0.278%; in experiment [3], 0%; in experiment [4], -0.849%; in experiment [5], -6.58%; in experiment [6], -5.44%.
In the case of `COc1cc(NC(=O)CSc2nnc3n(CC(C)C)c(=O)c4ccccc4n23)cc(OC)c1`, the activity change, negative = inhibition in experiment [1] is 1.19% (inactive); in experiment [2] it was 0.652%; in experiment [3], 4.16%; in experiment [4] it was 4.88%; in experiment [5] it was 0.518%; in experiment [6] it was 1.8%.
In the case of `Cc1ccccc1CN1C(=O)c2cc(-c3cccs3)nn2CC1(C)C(=O)NC1CCCCC1` (stereo not given), the activity change, negative = inhibition in experiment [1] was 0.113% (inactive); in experiment [2] it was -0.305%; in experiment [3] it was 0%; in experiment [4] it was 0.259%; in experiment [5], 3.22%; in experiment [6], -1.18%.
With `CC1CC(O)/C=C/C(O)/C=C\C(=O)O1` (stereo not given), the activity change, negative = inhibition in experiment [1] is -1.4% (inactive); in experiment [2], 0.769%; in experiment [3], 10.1%; in experiment [4], 9.33%; in experiment [5] it was -2.16%; in experiment [6], 5.9%.
On to `O=S(=O)(c1ccc2[nH]c3c(c2c1)CCCC3)N1CCN(Cc2ccccc2)CC1`, for which the activity change, negative = inhibition was 4.94% (inactive) in experiment [1]; 5.6% in experiment [2]; 0% in experiment [3]; 5.93% in experiment [4]; 5.54% in experiment [5]; 4.34% in experiment [6].
For `CCN1CCN(C(=O)Cn2nc(C)c3sc(-c4ccccc4)nc3c2=O)CC1`, the activity change, negative = inhibition in experiment [1] is -3.83% (inactive); in experiment [2], -9.13%; in experiment [3], -4.75%; in experiment [4] it was -2.34%; in experiment [5], -11.6%; in experiment [6], -11%.
Consider `COc1ccc(NC(=O)c2ccc(-c3ccc(C(N)=O)cc3C)cc2)cc1N1CCN(C)CC1`, for which the activity change, negative = inhibition in experiment [1] was 0.282% (inactive); in experiment [2], -7.07%; in experiment [3], 2.94%; in experiment [4], -26%; in experiment [5], -29.8%; in experiment [6], -2.08%.
Consider `Cc1cc(Cl)ccc1OCC(=O)N1CC(CO)C2(CCNCC2)C1` (stereo not given), for which the activity change, negative = inhibition was 2.63% (inactive) in experiment [1]; -0.912% in experiment [2]; -2.42% in experiment [3]; -7.34% in experiment [4]; 1.44% in experiment [5]; 4.28% in experiment [6].
As for `COc1ccc(NC(=O)c2ccc(-c3ccc(C(=N)N)cc3C)cc2)cc1N1CCN(C)CC1`, the activity change, negative = inhibition in experiment [1] was -7.6% (active); in experiment [2], -8.27%; in experiment [3], -7.77%; in experiment [4] it was -66.3%; in experiment [5] it was -22.1%; in experiment [6] it was -8.76%.
Turning to `CCC(=O)N1Cc2ccccc2OC2(CCN(C(C)C)CC2)C1`, the activity change, negative = inhibition was -1.54% (inactive) in experiment [1]; -3.35% in experiment [2]; -0.819% in experiment [3]; 0.171% in experiment [4]; -3.98% in experiment [5]; -4.26% in experiment [6].
As for `CC(=O)c1ccc2c(c1)[C@H](NC(=O)c1ccc(F)c(Cl)c1)[C@H](O)C(C)(C)O2`, the activity change, negative = inhibition is -7.4% (inactive) in experiment [1]; -1.85% in experiment [2]; -7.24% in experiment [3]; -2.99% in experiment [4]; -18.7% in experiment [5]; -13.1% in experiment [6].
Consider `C=C1C(=O)O[C@@H]2C[C@@]3(C)CCCC(=C)[C@]3(O)C[C@H]12`, for which the activity change, negative = inhibition in experiment [1] was 6.75% (inactive); in experiment [2], 1.89%; in experiment [3] it was 5.34%; in experiment [4], 6.01%; in experiment [5], -3.59%; in experiment [6] it was 7.18%.
On to `Cc1cnc(C2CCC2)n1C1CCN(C(=O)CCC2CCCC2)CC1`, for which the activity change, negative = inhibition was -0.614% (active) in experiment [1]; -2.95% in experiment [2]; 3.19% in experiment [3]; -52.2% in experiment [4]; -10.2% in experiment [5]; 12.5% in experiment [6].
With `CCOC(=O)c1ccc(N2C(=O)CSc3c(c4ccccc4n3C)C2C(=O)NCc2ccccc2)cc1` (stereo not given), the activity change, negative = inhibition was 8.93% (inactive) in experiment [1]; 13.6% in experiment [2]; 0.807% in experiment [3]; 10.5% in experiment [4]; 10.6% in experiment [5]; 10.2% in experiment [6].
Regarding `CN(Cc1cc(C2CC2)n[nH]1)C(=O)C(c1ccc(F)cc1)N(C)C` (stereo not given), the activity change, negative = inhibition in experiment [1] was 3.85% (inactive); in experiment [2] it was 1.91%; in experiment [3], -0.305%; in experiment [4], 1.69%; in experiment [5], 0.211%; in experiment [6] it was 2.27%.
Regarding `Cc1cnc(-c2ccccc2)n1CCNC(=O)CCC1CCCC1`, the activity change, negative = inhibition was -2.65% (inactive) in experiment [1]; -4.13% in experiment [2]; -6.61% in experiment [3]; -3.82% in experiment [4]; -12.7% in experiment [5]; -3.43% in experiment [6].
In the case of `COC[C@H]1NC(=O)CC[C@H]1C(=O)N1CCN(c2cccc(C)c2)CC1`, the activity change, negative = inhibition is -9.6% (inactive) in experiment [1]; -5.9% in experiment [2]; -7.51% in experiment [3]; -3.65% in experiment [4]; -13.6% in experiment [5]; -21.5% in experiment [6].
Take `O=C(N[C@@H]1CN(c2ccncn2)C[C@H]1CO)C1CCCC1`: the activity change, negative = inhibition was -2.82% (inactive) in experiment [1]; -3.56% in experiment [2]; -4.46% in experiment [3]; -1.77% in experiment [4]; -6.98% in experiment [5]; -3.66% in experiment [6].
For `CC1(C(=O)NC2CCCC2)Cn2c(cc3ccccc32)C(=O)N1c1ccc(F)cc1` (stereo not given), the activity change, negative = inhibition is 1% (inactive) in experiment [1]; 0.736% in experiment [2]; 0% in experiment [3]; 3.74% in experiment [4]; 5.9% in experiment [5]; 0.017% in experiment [6].
Take `CN(C)c1cc2c(Nc3ccc4c(cnn4Cc4ccccc4)c3)ncnc2cn1`: the activity change, negative = inhibition in experiment [1] was -13.2% (active) and -7.52% (inactive); in experiment [2] it was -7.53% and -14.5%; in experiment [3] it was 10.1% and 6.13%; in experiment [4] it was 1.63% and -3.02%; in experiment [5], -17% and -13.5%; in experiment [6] it was -62.6% and -40%.
With `COC(=O)[C@]12C(=O)C(C)=C(O)[C@@]1(C)C(C)=CC1[C@@]34CC[C@@H](OC(C)=O)C(C)(C)C3[C@H](C[C@]12C)OC4=O` (stereo not given in full), the activity change, negative = inhibition was 5.51% (inactive) in experiment [1]; 0% in experiment [2]; 3.85% in experiment [3]; 9.8% in experiment [4]; -6.73% in experiment [5]; 3.04% in experiment [6].
As to `Cc1cc(C(=O)N2CCCCCC2CN2CCC(C)CC2)nn1C` (stereo not given), the activity change, negative = inhibition in experiment [1] is -10.6% (inactive); in experiment [2] it was 0.743%; in experiment [3], 0.856%; in experiment [4], 0.525%; in experiment [5], -2.25%; in experiment [6] it was -1.05%.
As for `O=C(c1ccc(C(F)(F)F)cc1)N1CCC2(COc3ccncc3[S+](=O)([O-])N2)C1` (stereo not given), the activity change, negative = inhibition in experiment [1] is -0.613% (inactive); in experiment [2] it was -4.6%; in experiment [3] it was -3.02%; in experiment [4], -0.962%; in experiment [5], -5.7%; in experiment [6] it was -0.429%.
